From PubChem BioAssay (NCI) come the findings set out here.

About 83,000 compounds went through this panel and 20% of them were active in at least one assay; those are over-represented in the sample as a whole.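 Percent growth is the endpoint: 0 to 100 indicates growth inhibition (40 means 60% inhibition), 0 means no net growth, and negative values indicate cell death.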 Calls of active or inactive are those of the source. How the source made its calls: active means growth percent below 10; inactive means the rest.

For the experiment, the system named is SN12C renal. The experiment is described as follows: NCI-60 one-dose screen, 48 h (100 = growth as untreated, 0 = no growth, -100 = all killed). As to conditions: 10 µM unless noted.
On to `O=C(c1ccccc1)C1OC1c1ccc([N+](=O)[O-])cc1` (stereo not drawn), for which the growth was 76.7% (inactive).
In the case of `Nc1cccc(Cl)c1N` it was 112% (inactive).
The result for `CCN(CC)CCOc1ccc(Cl)c(C)c1` reads 108% (inactive).
In the case of `COC(=O)C(Sc1ccc(Cl)cc1)C1SC(=S)N(Cc2ccccc2)C1=O` (stereo not drawn) it was 82.3% (inactive); in that of `CC(=O)Nc1scc[n+]1Cc1ccccc1`, 111% (inactive).
With `CCCCN(CCCC)C(=N)c1ccnc2ccccc12`, the growth was 113% (inactive).
Consider `O=C(Oc1ccccc1[N+](=O)[O-])C1CCCN1C(=O)OCc1ccccc1` (stereo not drawn), for which the growth was 98.7% (inactive).
Regarding `CCN(CC)c1ccc(CNc2ccnc3ccccc23)cc1`, the growth is 64% (inactive).
The result for `CC1=C(C#N)C(=O)NC(C)C1` (stereo not drawn) reads 99.9% (inactive).
As for `CC1CCC(C)N(C)C1` (stereo not drawn), the growth is 92.8% (inactive).
On to `COC(=O)c1cccc2c1N(C)c1c(cccc1C(=O)OC)CC2`, for which the growth is 107% (inactive).
The result for `COc1cc(-c2nn(-c3cccc(NC(=O)c4ccc(Cl)c(C(F)(F)F)c4)c3)cc2-c2ccncc2)ccc1Cl` reads 57.3% (inactive).
In the case of `CN(C)c1cccc2c(S(=O)(=O)/N=C(\N)Nc3nc4ccccc4s3)cccc12` it was 88.4% (inactive); in that of `Nc1cc2c(cc1C(=O)c1cccc(F)c1)OCCO2`, 90.1% (inactive).
As for `O=C(Nc1ccc(NCCN2CCOCC2)nc1)c1ccc([N+](=O)[O-])cc1`, the growth is 107% (inactive).
The result for `COP(=O)(OC)/C(=N\NS(=O)(=O)c1ccc(C)cc1)c1ccccc1` reads 105% (inactive); that for `CC(=O)Nc1ccc(/C=C/C(=O)c2ccccc2)cc1`, 87.5% (inactive); that for `COc1ccc(CCNC2=CC(=O)CCC2)cc1OC`, 102% (inactive).
